Rab9 promoter act: qHTS Assay for Rab9 Promoter Activators; Potency, µM (doses to about 9.22 µM), for the others: top-dose activation, negative = inhibition, actives largely listed as activators; 2.8% of 320,000 active; Huh7 Rab9 promoter-luciferase reporter, luminescence, 24 h; further: % of control where 0% means no effect; nearly all actives have a fitted effect of over 60% in size
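Using Huh7 cells stably transfected with Rab9 promoter–luciferase, compounds were incubated 24 h at 37 °C, 5% CO2; luciferase luminescence was read 10 min after reagent addition.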
FLuc modulator: qHTS profiling assay for firefly luciferase inhibitor/activator using purifed enzyme and Km concentrations of substrates (counterscreen for miR-21 project); purified FLuc, Km substrates, luminescence inhibition; Potency, µM (highest dose often 57.5 µM), without a hit: at the top dose activity change, negative = inhibition, usual class: inhibitors; 6.9% of 360,000 active; AID 588342, 2011;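 further: plate controls were vehicle for no effect and reference inhibitor for full effect; nearly all actives have a fitted effect of over 55% in size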
Target sequence (P08659 whole entry, looked up): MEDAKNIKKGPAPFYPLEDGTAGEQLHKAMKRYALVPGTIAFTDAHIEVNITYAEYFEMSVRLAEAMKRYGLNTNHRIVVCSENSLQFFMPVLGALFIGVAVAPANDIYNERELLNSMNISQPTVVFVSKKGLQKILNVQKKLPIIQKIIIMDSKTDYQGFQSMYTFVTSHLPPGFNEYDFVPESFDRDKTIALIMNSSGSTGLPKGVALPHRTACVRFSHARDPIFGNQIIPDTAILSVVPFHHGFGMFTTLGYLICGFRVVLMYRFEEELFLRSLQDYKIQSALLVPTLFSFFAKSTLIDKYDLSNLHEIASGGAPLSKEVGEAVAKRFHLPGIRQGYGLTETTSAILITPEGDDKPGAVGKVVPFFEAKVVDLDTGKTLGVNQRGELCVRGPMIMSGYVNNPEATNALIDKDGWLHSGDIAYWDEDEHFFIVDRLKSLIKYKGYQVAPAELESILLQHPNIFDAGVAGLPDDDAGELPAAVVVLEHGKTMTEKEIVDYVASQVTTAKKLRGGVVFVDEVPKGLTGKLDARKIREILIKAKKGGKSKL
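Biochemical qHTS of compounds, final roughly 60 µM downward over six points, against 10 nM purified firefly luciferase using Km concentrations of substrates (10 uM D-luciferin, 10 uM ATP) in Tris acetate pH 7.5 buffer; luminescence output.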
SMN2 splice up: qHTS Assay for Enhancers of SMN2 Splice Variant Expression; HEK293 SMN2-luciferase splicing reporter, luminescence, 30-36 h; Potency, µM (titrated, usually from 46.1 µM), inactives show top-dose activity change, positive = activation, usual class: activators; 2.8% of 210,000 active; AID 1458, 2008; further: % of control where 0% means no effect; nearly all actives have a fitted effect of over 55% in size
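qHTS luciferase splicing reporter: luminescence rises when SMN2 exon 7 is included in transfected HEK293 cells. Compound exposure lasted 30-36 h at 37C, with 4.5 mM final sodium butyrate as control, followed by a ONE-Glo read.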
NPC1 prom act: qHTS Assay for NPC1 Promoter Activators. Huh7 NPC1 promoter luciferase reporter, 24 h. Potency, µM (titrated, usually from 9.22 µM), without a hit: at the highest dose activation, hits mostly activators. 2.4% of 320,000 active; further: % of control where 0% means no effect; nearly all actives have a fitted effect of over 60% in size
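Luciferase expression driven by the NPC1 promoter was measured in stably transfected Huh7 cells after a 24 h compound incubation, using a luciferase reagent and a luminescence read.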
ELG1 genotox: qHTS screen for small molecules that induce genotoxicity in human embryonic kidney (HEK293T) cells expressing luciferase-tagged ELG1; 1.3% of 330,000 active; Potency, µM (titrated, usually from 46 µM), inactives show at the top dose activity change, positive = activation, usual class: activators; HEK293T ELG1-luciferase reporter, luminescence, 16 h; further: % of control where 0% means no effect; nearly all actives have a fitted effect of over 60% in size
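Quantitative HTS format in 1536-well plates. HEK293T ELG1-luciferase reporter cells receive test compound and are incubated 16 hr at 37 °C, 5% CO2; ONE-Glo added, 30 min room temperature, then luminescence read.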
ELG1 DNA repair: qHTS screen for small molecules that inhibit ELG1-dependent DNA repair in human embryonic kidney (HEK293T) cells expressing luciferase-tagged ELG1; HEK293T ELG1-luciferase reporter, luminescence, 16 h; DNA damage induced by 5-fluorouridine; AID 504467, 2011; 2.3% of 330,000 active; Potency, µM (titrated, usually from 46.1 µM), for the others: at the top dose activity change, negative = inhibition, actives largely listed as inhibitors; further: on the % scale 0 is the no-effect control and ±100 the full control effect; nearly all actives have a fitted effect of over 55% in size
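DMSO vehicle served as the neutral condition. Each well held 2,000 cells given 5-fluorouridine plus compound; after 16 hr at 37 °C/5% CO2, ONE-Glo was added and luciferase measured 30 min later.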
* marks the source's active call; other numbers are inactive results; ? = inconclusive; nt = no result shown; [ ] = another dose, or the depositor's remark. A selection: hits, their analogues and other compounds. The true share with any hit is near 9.2%. The call rests on the fitted dose curve; in most records, active means well fitted curve in the direction sought with a large enough effect; inconclusive means small, poorly fitted or top-dose-only effect, or another doubt; inactive means no such curve, though single readings can be large; an effect the other way counts as inactive or inconclusive. Potency means the concentration at half of the fitted maximal effect.

SMILES	Rab9 promoter act	FLuc modulator	SMN2 splice up	NPC1 prom act	ELG1 genotox	ELG1 DNA repair
CN(C)C=Nc1c(C(=O)c2ccccc2)sc2nccc(N(C)C)c12	1%	-3%	-14%	0%	-11%	?
COc1ccc(/C=N/NC(=O)c2ccccc2O)cc1Cn1nnc2ccccc21	1%	21µM*	nt	0%	1%	-3%
c1ccc(COc2ccc(OCCCn3cncn3)cc2)cc1	2.5µM*	4.3µM*	10µM*	1.6µM*	4.1µM*	?
CCc1noc(C)c1C(=O)Nc1nc(-c2ccccc2)c(C(C)=O)s1	-9%	15µM*	nt	-1%	-2%	?
N#Cc1ccccc1Cn1cc(/C=C/[N+](=O)[O-])c2ccccc21	-9%	-18%	-65%	1%	-7%	21µM*
Nc1nc2ccc(S(=O)(=O)c3ccc4nc(N)sc4c3)cc2s1	4%	11%	-12%	-2%	-3%	22%
Nc1ccc[n+](CC(=O)c2ccccc2)c1	4%	5%	nt	-3%	0%	-31%
Cc1cccnc1NC(=O)/C=C/c1ccc2c(c1)OCO2	2.8µM*	19µM*	16µM*	2.5µM*	?	?
CC(C)NC(=O)Cn1ccc2cc(S(=O)(=O)N3CCCCCC3)ccc21	nt	4%	nt	nt	nt	nt
CCOC(=O)c1c(-c2ccccc2)csc1NC(=O)c1nn(CC)cc1Br	-4%	3%	-13%	-7%	-13%	12µM*
Brc1ccc(-c2cn3cc(Cc4ccccc4)sc3n2)cc1	nt	0.34µM*	8%	nt	nt	nt
O=C(N/N=C/c1ccc(OCc2ccccc2)cc1)c1ccco1	2.8µM*	?	nt	?	19%	?
CC(C)(C)c1ccc(NC(=O)C2=CN3CCS(=O)(=O)N=C3C=C2)cc1	0%	15µM*	nt	0%	0%	16%
CCOC(=O)c1sc(=S)n(-c2ccc(OC)cc2)c1N	-13%	0%	nt	-2%	1%	9%
Cc1nnc(NC(=O)c2ccc(S(=O)(=O)N3CCCCCC3)cc2)o1	3%	-2%	-36%	-5%	2%	-11%
CCc1ccc(NC(=O)C(CC)n2c(=O)c(C(F)(F)F)nc3ccccc32)cc1 (centres undefined)	nt	0%	nt	nt	nt	nt
CC(C)C[C@@H](CSc1ccc(Br)cc1)N1CCN(C)CCC1=O	?	19µM*	nt	3.5µM*	?	?
CSc1ccc(/C=C/c2cc(=O)c3ccccc3[nH]2)cc1	?	?	17%	15%	13%	?
Cc1ccc(OCc2ccc(C(=O)N3CCOCC3)cc2)cc1C	1.4µM*	6.7µM*	11µM*	3.5µM*	?	?
CC(=O)N1c2ccc(S(=O)(=O)N3CCCC3C(=O)NCc3ccccc3Cl)cc2CC1C (centres undefined)	7%	1%	nt	-5%	0%	-2%
COc1ccc(N=C/C=C2\C=C(c3ccccc3)OC(C)(C)O2)cc1	3%	?	?	-1%	-7%	?
Cn1cnnc1SCC(=O)Nc1ccccc1	2%	-2%	13%	0%	5%	3%
CC(C)c1ccc(NC(=O)COC(=O)CC2CCCC2)cc1	nt	nt	nt	nt	4%	21%
CC(=O)Nc1ccc2nc(-c3cccn3C)[nH]c2c1	?	?	nt	27%	?	?
CC(C)c1ccc(CNc2ncccn2)cc1	?	13µM*	nt	?	?	?
SMILES	Rab9 promoter act	FLuc modulator	SMN2 splice up	NPC1 prom act	ELG1 genotox	ELG1 DNA repair
Cc1ccc(CSc2nc3cccnc3n2Cc2ccc(C(=O)NCc3cccs3)cc2)cc1	nt	0.95µM*	nt	nt	nt	nt
O=C(Nc1ccccc1-c1nc2ccccc2s1)c1ccco1	13%	-1%	-30%	2%	0%	?
c1ccc(-c2cc(NCCN3CCCCC3)c3ccccc3n2)cc1	-14%	-2%	nt	-7%	8%	?
COc1cccc([C@@H]2Oc3ccc(Br)cc3C[C@H]2OC(=O)NS(=O)(=O)c2ccc(C)cc2)c1	nt	nt	-4%	nt	nt	nt
Cc1ccc(C)c(N2CCN(C(=O)CCC(=O)Nc3ccc4nc(N5CCCCC5)cc(C)c4c3)CC2)c1	nt	?	10%	nt	nt	nt
Cc1cc(C)cc(NC(=O)CN2C(=O)COc3ccc(S(=O)(=O)Nc4ccccc4)cc32)c1	nt	-4%	nt	nt	nt	nt
Cc1ccc(NC(=O)CN2C(=O)c3ccccc3Sc3ccc(C(=O)N4CCOCC4)cc32)c(Cl)c1	nt	-13%	nt	nt	nt	nt
O=C(NCC1COc2ccccc2O1)c1ccc(F)c(S(=O)(=O)N2CCOCC2)c1 (centres undefined)	-2%	4%	nt	2%	-1%	-26%
Cc1ccc(Cn2c(=O)n(Cc3ccccc3Cl)c(=O)c3ccccc32)cc1	nt	1%	-8%	nt	nt	nt
Cc1ccnc(NC(=O)c2cccc(NC(=O)CC3SC(N4CCCCC4)=NC3=O)c2)c1 (centres undefined)	17%	12µM*	nt	4%	3%	?
CC(=O)Oc1ccc(-c2ccc(C(=O)NCCc3ccc(S(N)(=O)=O)cc3)cc2)cc1	-1%	1%	nt	-5%	14%	-21%
CCCOc1ccc(-c2cc(C(=O)NCC3CCCO3)c3ccccc3n2)cc1 (centres undefined)	20%	3µM*	9%	12%	-10%	?
CCOc1cc(/C=N/Nc2nc(-c3cccc(S(=O)(=O)N4CCCC4)c3)cs2)ccc1O	2%	-2%	-118%	-1%	-10%	21µM*
C/C(=N\Nc1nc2c(s1)CCCC2)c1ccc(Cl)cc1	19%	19µM*	-22%	-2%	?	?
Cc1cccc(NC(=O)c2ccccc2NC(=O)C2CCCCC2)c1C	-2%	17µM*	-1%	2%	?	7%
O=C(c1ccc2ccccc2n1)N1CCN(Cc2c(F)cccc2Cl)CC1	-4%	-1%	nt	0%	-8%	-10%
CC(C)CN1C(=O)c2ccc(NC(=O)c3cccs3)cc2C1=O	?	9.5µM*	21%	29%	28%	?
CCOc1ccc2[nH]c(C(=O)N/N=C/c3ccccc3OC)cc2c1	-15%	15µM*	nt	-22%	-4%	?
COc1ccc(OC)c(NC(=O)c2cc3cc(C)ccc3n2C)c1	nt	-2%	nt	nt	nt	nt
CCOC(=O)c1ccccc1NC(=O)N(Cc1ccc(C)cc1)Cc1cccn1-c1nnc(N2CCCC2=O)s1	nt	-2%	-2%	nt	nt	nt
